Among all 52,000 compounds or so, about 4,300 (8.3%) were called active. No stated cut-off is given here; in the data, active means survival mostly below about 52% (no sharp cut-off); inactive means mostly above about 56%. The list comes from a sample in which actives are over-represented; it also holds similar structures and randomly drawn compounds.
test system: DeltatarO mutant; assay: growth inhibition of S. aureus wild type versus tarO mutant, primary screen, teichoic acid synthesis inhibitors, RN4220, OD600 (AID 463173); settings: OD600, 18 h, stronger effect = lower value, screened at 18.75 µg/mL (by protocol)

Row | Structure (SMILES) | survival
1 | CC(C)(C)C(=O)Cn1c(=O)n(-c2ccccc2)c(=O)c2c3c(sc21)CCC3 | 80% (inactive)
2 | COc1ccc(-c2cc(C(F)(F)F)nc(SCC(=O)N3CCCCC3C)n2)cc1OC (centres undefined) | 52% (inactive)
3 | COc1cc(S(=O)(=O)n2ccnc2C(C)C)ccc1Br | 55% (inactive)
4 | Cc1onc(-c2c(F)cccc2Cl)c1C(=O)Nc1ccc(OC(C)C)cc1 | 62% (inactive)
5 | CCOC(=O)Cn1c(=O)sc2ccccc21 | 94% (inactive)
6 | COC(=O)c1ccc(C2Nc3c(C)cccc3-c3cc(C)nn32)cc1 (centres undefined) | 74% (inactive)
7 | COc1ccc(-c2noc(CN(C(=O)Cc3ccc(C)cc3)C(C)C)n2)cc1 | 16% (active)
8 | COc1ccc(-c2cc(C(F)(F)F)nc(SCC(=O)NCCc3ccccc3)n2)cc1OC | 58% (inactive)
9 | Cn1nnnc1SCCCNCc1cccc(OCc2ccc(F)cc2)c1 | 115% (inactive)
10 | CCOC(=O)CN1N=NC2C(=O)N(c3ccccc3)C(=O)C21 (centres undefined) | 92% (inactive)
11 | COc1ccc(NC(=O)c2c(C)oc3ccc(O)c(CN4CCCC(C)C4)c23)cc1 (centres undefined) | 87% (inactive)
12 | CCc1ccc2occ(CC(=O)Nc3c(C(=O)c4ccccc4)oc4ccccc34)c2c1 | 95% (inactive)
13 | COc1ccccc1NC(=O)c1c(C)cc(C)nc1SCC(=O)Nc1ccc(C)cc1 | 51% (inactive)
14 | Cc1ccc(OCc2nc3ccccc3n2CC(C)C)cc1 | 1% (active)
15 | CCN1C(=O)c2ccccc2S(=O)(=O)c2ccc(C(=O)NCc3ccc(F)cc3)cc21 | 59% (inactive)
16 | COc1cccc(Cc2nc3ccccc3nc2SCC(=O)NCCc2ccccc2)c1 | 87% (inactive)
17 | O=C(C1CCC1)N1CCc2cc(S(=O)(=O)NCc3ccc(F)cc3)ccc21 | 93% (inactive)
18 | CCc1oc(C(=O)O)cc1CN | 97% (inactive)
19 | COc1ccccc1CNC(=O)CSc1ncc(S(=O)(=O)c2ccc(C)c(Cl)c2)c(=O)[nH]1 | 124% (inactive)
20 | C=C(C)Cn1c(SCC(=O)Nc2cccc(Cl)c2)nc2sc3c(c2c1=O)CCCC3 | 126% (inactive)
21 | CCOC(=O)c1cccc(NC(=O)Nc2ccc3c(c2)N(C)C(=O)c2ccccc2S3)c1 | 92% (inactive)
22 | CCOc1ccc(NC(=O)CSc2cn(CC(=O)N3CCOCC3)c3ccccc23)cc1 | 95% (inactive)
23 | CCCCc1cc(=O)oc2cc(C)c3c(C(C)(C)C)coc3c12 | 102% (inactive)
24 | COc1ccc2oc(=O)c(C(=O)Nc3cccc(C(=O)O)c3)cc2c1 | 50% (active)

Row | Structure (SMILES) | survival
25 | Cc1cccc(NC2=CC(c3cccc(Br)c3)N(c3cccc(C)c3)C2=O)c1 (centres undefined) | 137% (inactive)
26 | Cc1ccc(-c2nc(NC(=O)CSc3nc(C)nc4sc5c(c34)CCCC5)ns2)cc1 | 53% (inactive)
27 | CCOc1ccc(C(=O)OCc2cc(=O)n3nc(C4CC4)sc3n2)cc1 | 80% (inactive)
28 | Cc1ccc(-c2nc(S(=O)(=O)c3ccccc3)c(SCC(=O)NC3CCCCC3)o2)cc1 | 43% (active)
29 | Cc1cc(C)c2nc(N(Cc3cccnc3)C(=O)Cc3ccccc3)sc2c1 | 79% (inactive)
30 | O=C(c1ccc2c(c1)OCCO2)N(Cc1cccnc1)c1nc2c(F)cc(F)cc2s1 | 88% (inactive)
31 | COc1ccc(Cl)cc1NC(=O)C(OC)c1ccccc1 (centres undefined) | 83% (inactive)
32 | COc1cccc2cc(-c3nc(-c4ccc(Cl)cc4)cs3)c(=O)oc12 | 83% (inactive)
33 | N#Cc1nc(COc2cccc(Cl)c2)oc1NCCc1ccccc1 | 39% (active)
34 | CC1CCN(C(=O)c2cnn(-c3cccc(Cl)c3)c2C2CCN(C(=O)OC(C)(C)C)CC2)CC1 | 78% (inactive)
35 | COc1ccc(NC(=O)c2cc(S(=O)(=O)N3CCCCCC3)cn2C)c(OC)c1 | 80% (inactive)
36 | Cc1ccc(OCC(=O)Nc2ccc(C(=O)OCc3cc(=O)n4nc(C5CC5)sc4n3)cc2)cc1 | 72% (inactive)
37 | Cc1ccc(-c2nc(N3CCCC(C)C3)c3ccccc3n2)cc1 (centres undefined) | -2% (active)
38 | COc1ccc2c(c1)-c1nc(NC(=O)c3ccc(Cl)cc3)sc1CC2 | 96% (inactive)
39 | O=C(CCc1ccccc1)N/N=C/c1ccco1 | 104% (inactive)
40 | CCC(Sc1ncnc2sc3c(c12)CCCC3)C(=O)OC(C)C (centres undefined) | -7% (active)
41 | CCn1c(=O)cc(OCC(=O)NCc2ccccc2OC)c2ccccc21 | 60% (inactive)
42 | CCCn1c2ccccc2c2cnn(CC(=O)NC(C)CC)c(=O)c21 (centres undefined) | 72% (inactive)
43 | Cc1oc(-c2ccc(Cl)cc2)nc1CN1CCCC(C(=O)NCc2ccc(Cl)cc2)C1 (centres undefined) | 59% (inactive)
44 | Cc1csc2nc(COc3cccc(NC(=O)c4ccccc4F)c3)cc(=O)n12 | 123% (inactive)
45 | O=c1[nH]c2cc3c(cc2cc1CN(CCO)C(=S)Nc1cccc(Cl)c1)OCO3 | 69% (inactive)
46 | Cc1cc2nn(-c3ccccc3)nc2cc1NC(=O)Cc1ccc(Cl)cc1 | 89% (inactive)
47 | CCC(=O)N1CCc2cc(Br)cc(S(=O)(=O)CCC(=O)NCCc3ccccc3Cl)c21 | 72% (inactive)
48 | O=C(Nc1ccc(Cl)cc1F)c1cc(S(=O)(=O)NCc2ccc3c(c2)OCO3)ccc1F | 77% (inactive)

Row | Structure (SMILES) | survival
49 | Cc1ccc(C(=O)N(Cc2ccc(N(C)C)cc2)Cc2ccco2)cc1 | 73% (inactive)
50 | Cc1cc(NC(=O)c2ccc(NC(=O)C(C)C)cc2)no1 | 72% (active)
51 | CCOc1ccc(NC(=O)CSc2ncc3c(n2)-c2ccccc2N(Cc2ccccc2C)S3(=O)=O)cc1 | 91% (inactive)
52 | COc1ccccc1C(=O)N1CCC(c2noc(-c3ccc(S(=O)(=O)N4CCCC4)cc3)n2)CC1 | 98% (inactive)
53 | O=C(Oc1ccc(Cl)cc1)c1cc(-c2ccc3c(c2)OCCO3)on1 | 116% (inactive)
54 | CCOc1ccc(CCNC(=O)c2ccc(-n3c(C)cc4c3CCC(C)C4)cc2)cc1OCC (centres undefined) | 82% (inactive)
55 | O=C(CSc1nnc(-c2ccccc2)o1)c1cccc([N+](=O)[O-])c1 | 135% (inactive)
56 | CCS(=O)(=O)N1CCc2cc(C(=O)Nc3ccc(C)c(Cl)c3)ccc21 | 98% (inactive)
57 | COc1ccccc1Nc1nc(-c2ccccc2Cl)c2cc(Br)ccc2n1 | 125% (inactive)
58 | CCOc1cc(CNC(=O)c2cc(-c3ccccc3)n[nH]2)cc(OCC)c1OCC | 98% (inactive)
59 | COc1cc(OC)c(N(C)C(=O)CSc2c3c(nc4ccc(Cl)cc24)CCCC3)cc1Cl | 33% (active)
60 | O=c1cc(-c2ccccc2)nc(SCc2nc(-c3ccccc3Cl)no2)[nH]1 | 69% (inactive)
61 | O=C(c1ccc2c(c1)N(Cc1cccc(Cl)c1)C(=O)c1ccccc1S2(=O)=O)N1CCc2ccccc21 | 0% (active)
62 | COc1ccc(-c2cc(C(=O)OCC(=O)c3cccc(OC)c3)c3cccc(Cl)c3n2)cc1 | 74% (inactive)
63 | COc1cccc(NC(=O)Cn2c(=O)n(CCCC(=O)NCc3ccc4c(c3)OCO4)c(=O)c3ccccc32)c1 | 115% (inactive)
64 | CCC(=O)Nc1ccccc1-c1nc2ccccc2n(C(C)C(=O)Nc2cccc(Cl)c2C)c1=O (centres undefined) | 42% (active)
65 | COc1cc(CN(C(=O)c2ccccc2F)C2CCS(=O)(=O)C2)cc(OC)c1OC (centres undefined) | 46% (inactive)
66 | CCN(CC)C(=O)c1sc2c(c1C)c(=O)n(-c1ccc(C)c(C)c1)c(=O)n2CC(=O)Nc1ccc(F)cc1 | 92% (inactive)
67 | CCCCNc1nc(Oc2ccc(=O)n(C)n2)nc(N2CCOCC2)n1 | 81% (inactive)
68 | COC1CCCC(C(=O)Nn2c(C3CC3)nc3ccccc3c2=O)C1 (centres undefined) | 69% (inactive)
69 | CCOc1ccc(CNC(=O)Cn2c(=O)c3cccn3c3ccccc32)cc1 | 60% (inactive)
70 | Cc1cccc2sc(N(CCN(C)C)C(=O)c3ccc4c(c3)OCCO4)nc12 | 119% (inactive)
71 | CCCN1C(C(=O)c2ccccc2)=C(OC(=O)c2ccc(C)cc2)c2ccccc2S1(=O)=O | 52% (inactive)
72 | O=C(Nc1nnc(S(=O)(=O)N2CCc3ccccc32)s1)c1ccccc1Cl | 20% (active)

Row | Structure (SMILES) | survival
73 | CCOC(=O)c1c(C)[nH]c(CCC(=O)NC(C)c2ccccc2)c1C (centres undefined) | 94% (inactive)
74 | COc1ccc(CNC(=O)Cc2c(C(=O)O)c(C)cn2C)cc1 | 94% (inactive)
75 | COCCCNC(=O)c1ccc(-n2c(-c3ccccc3)cc3c2CCCCC3)cc1 | 39% (active)
76 | CCn1c(=O)cc(SCC(=O)NCc2cccc(Cl)c2)c2ccccc21 | 38% (active)
77 | Cc1cccc(NC(=O)CCNS(=O)(=O)c2cccc3nonc23)c1 | 44% (active)
78 | COc1ccc(OC)c(NS(=O)(=O)c2ccc3c(c2)C(C)(C)C(=O)N3C)c1 | 48% (active)
79 | Cc1nc2nc(SCC(=O)NCc3ccccc3)nn2c(C)c1Cc1ccccc1Cl | 147% (inactive)
80 | Cn1c(=O)n(C)c2cc(CNCc3ccc(F)cc3)ccc21 | 92% (inactive)
81 | CCOc1ccc2nc(N3CCCC(C(=O)NCCc4ccc(SC)cc4)C3)sc2c1 (centres undefined) | 91% (inactive)
82 | O=C(OCC(=O)N1CCc2ccccc21)c1ccccc1 | 92% (inactive)
83 | Cc1cccc(NC(=O)c2c(N)sc3c2CCC(C)C3)c1 (centres undefined) | 59% (inactive)
84 | O=C(NCCc1ccc(Cl)cc1)c1ccc2nc(CCc3ccccc3)oc2c1 | 75% (inactive)
85 | COc1cc(/C=C/c2nc(C#N)c(N3CCN(C)CC3)o2)cc(OC)c1OC | 73% (inactive)
86 | O=C(CSc1nccn1Cc1ccc(F)cc1)NCc1ccc(F)cc1 | 71% (inactive)
87 | COC(=O)c1nnn(-c2ccc(Br)cc2)c1C(=O)OC | 79% (inactive)
88 | CCC(C)c1ccccc1OCC(=O)Nc1ccc(S(=O)(=O)Nc2cc(C)on2)cc1 (centres undefined) | 80% (inactive)
89 | N#Cc1ccc(NC(=O)C2Cc3ccccc3CN2S(=O)(=O)c2ccc(F)cc2)cc1 (centres undefined) | 54% (inactive)
90 | CCc1c(C)sc(NC(=O)C2c3ccccc3Oc3ccccc32)c1C(=O)OC(C)C | 41% (active)
91 | Cc1ccc(-n2c(=O)c3sccc3n(Cc3cc(=O)n4ccccc4n3)c2=O)cc1 | 63% (active)
92 | COc1ccc2c(c1)c1c(c(=O)n(CCc3ccccc3)c(=O)n1Cc1cccc(C)c1)n2C | 70% (inactive)
93 | COc1ccc(C(=O)NCc2nc(-c3cccc(C)c3)no2)cc1OC | 98% (inactive)
94 | Cc1ccc(N=Cc2ccc(C)o2)cc1 | 98% (inactive)

— PubChem BioAssay AID463173 (ICCB-Longwood Screening Facility, Harvard Medical School, 2010)
